Six compounds from PubChem BioAssay (NCATS) can be followed below.

In assay [1] the target is Bile acid receptor (Homo sapiens) (UniProt Q96RI1). The assay is described as follows: qHTS assay for small molecule antagonists of farnesoid X receptor signaling (AID 588526). Also: potency is read from the fitted curve at half-maximal effect. In outline:
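Beta-lactamase reporter antagonist mode: HEK293T FXR-UAS-bla cells, titrated compound, CDCA stimulation, 16 h 37 C, CCF4 dye 2 h RT. Data normalized to CDCA 50 uM and DMSO; Hill-fit IC50.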
(In general: In qHTS, concentration-response curves come from the screen itself.)

Assay [2] has the same target. The assay is described as follows: qHTS assay for small molecule agonists of farnesoid X receptor signaling (AID 588527).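 Also: series mostly up to about 77 µM; 0% = vehicle basal and 100% = reference agonist.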 The following applies: HEK293T FXR-UAS-bla, beta-lactamase ratio, 16 h; activation: stronger effect = higher value. The procedure, abridged: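 Read-out: beta-lactamase reporter fluorescence with CCF4 substrate in GeneBLAzer FXR-UAS-bla HEK293T cells, after 16 h compound exposure at 37 C. Response scaled between DMSO basal (0%) and chenodeoxycholic acid at 100 uM (100%).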

The target of assay [3] is Glucocorticoid receptor (Homo sapiens) (UniProt P04150). The assay is described as follows: qHTS assay for small molecule agonists of glucocorticoid receptor signaling (AID 588532; active = well fitted curve in the direction sought with a large enough effect in the signal ratio, with a control signal flat; the % refers to the signal ratio;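 also: 100% = dexamethasone at 0.1 µM and 0% = DMSO only wells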). As to conditions: HeLa MMTV-bla, beta-lactamase ratio, agonist, 18 h; activation: stronger effect = higher value, percent of dexamethasone control, DMSO zero. In outline:
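Quantitative HTS using CellSensor MMTV-bla HeLa cells in charcoal/dextran-treated serum; compounds tested up to 92 uM. After 18 h at 37 C, CCF4 dye reported reporter induction.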

The nature of assay [4]: qHTS assay for small molecule antagonists of retinoid X receptor alpha signaling (AID 588546; active = well fitted inhibition curve with a large enough effect in the signal ratio, with a control signal flat, not every such curve was filed as active; the % refers to the signal ratio; also: potency is read from the fitted curve at half-maximal effect;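 as to max response: cells stimulated with 9-cis-retinoic acid as agonist; % is scaled to controls: 0 for no effect and ±100 for the full control effect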). The following applies: HEK293T RXRa-UAS-bla, beta-lactamase ratio, antagonist mode; measured here: W530 green channel, cytotoxicity proxy. In outline:
(§1)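 Beta-lactamase reporter inhibition, read as CCF4 fluorescence ratio (ex 405, em 460/530 nm) after 2 h at RT. HEK293T UAS-bla cells, 2500/well, were stimulated with 9-cis-RA at 500 or 100 nM final alongside test compound for 18 h at 37 C.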

Assay [5] deals with Retinoic acid receptor RXR-alpha (Homo sapiens) (UniProt P19793). The description is as above. As to conditions: HEK293T RXRa-UAS-bla, beta-lactamase ratio, antagonist mode. In outline: as §1
The nature of assay [6]: qHTS assay for environmental chemicals that activate the Aryl hydrocarbon Receptor (AhR) signaling pathway (AID 651777; active = well fitted curve in the direction sought with a large enough effect; an effect the other way counts as inactive or inconclusive; also: % of control where 0% means no effect; nearly all actives have a fitted effect of over 15% in size). As to conditions: 1A2-DRE human hepatoma cells, luciferase, 24 h; activation: stronger effect = higher value. The procedure, abridged: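 Human hepatoma 1A2-DRE cells, stably carrying a dioxin response element and CYP1A2 promoter driving luciferase, were exposed to compounds for 24 hr at 37 C and 5% CO2. Luciferase signal was then read after 30 min One-Glo at room temperature.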

Assay [7] concerns the target Peroxisome proliferator-activated receptor alpha (Homo sapiens) (UniProt Q07869). The assay is described as follows: qHTS assay for small molecule agonists of the peroxisome proliferator-activated receptor alpha (PPARalpha) signaling pathway (AID 651778; active = well fitted curve in the direction sought with a large enough effect; an effect the other way counts as inactive or inconclusive; also: % of control where 0% means no effect). As to conditions: PathHunter PPARalpha complementation, chemiluminescence, 6 h; max response: stronger effect = higher value. The procedure, abridged: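 Chemiluminescence from complemented enzyme reported PPARalpha activation in cells after 6 hr of compound treatment at 37 C. The detection reagent was incubated for 60 min at room temperature, and compounds were scored as agonists.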

Assay [8] can be described thus: qHTS assay for small molecule agonists of the antioxidant response element (ARE) signaling pathway measured by Nrf2-dependant transcriptional activity (AID 720636; active = well fitted curve in the direction sought with a large enough effect in the repeat runs; an effect the other way counts as inactive or inconclusive; also: % of control where 0% means no effect). The procedure, abridged: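 ARE-luc HepG2 cells carrying an Nrf2-responsive luciferase reporter were plated in medium with 1% dialyzed FBS, left 6 hr at 37 C to attach, then exposed to compound for 16 hr. Luciferase luminescence was read after ONE-Glo addition.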

A short description of assay [9]: qHTS assay for cell viability of HEK293 cells (AID 743288; active = well fitted curve in the direction sought with a large enough effect; an effect the other way counts as inactive or inconclusive; also: % is scaled to controls: 0 for no effect and ±100 for the full control effect; nearly all actives have a fitted effect of over 50% in size). The following applies: ATP luminescence (CellTiter-Glo), 18 h; max response: stronger effect = lower value. In outline: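 Environmental chemicals tested in qHTS format against parental HEK293 cells; 18 h treatment, 37 C; read-out ATP luminescence (CellTiter-Glo), 30 min RT development.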
The nature of assay [10]: qHTS assay for cell viability of the p53RE-bla HCT-116 cell line (AID 743292; active = well fitted curve in the direction sought with a large enough effect; an effect the other way counts as inactive or inconclusive; also: % is scaled to controls: 0 for no effect and ±100 for the full control effect; nearly all actives have a fitted effect of over 55% in size). In outline: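 CellSensor p53RE-bla HCT-116 cells, 4,000/well, preincubated 5 h at 37 C, then exposed to compounds in DMSO for 16 h at 37 C. Viability read as CellTiter-Glo luminescence (intracellular ATP) after 30 min at room temperature.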
The target of assay [11] is Peroxisome proliferator-activated receptor delta (Homo sapiens) (UniProt Q03181). The assay is described as follows: qHTS assay for small molecule agonists of peroxisome proliferator-activated receptor delta signaling (AID 588534).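 Also: 0% = DMSO basal wells and 100% = positive control agonist at 10 µM.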 The procedure, abridged: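 Cells carrying a PPAR-delta beta-lactamase reporter were treated with compounds for 18 h at 37 °C in agonist mode. CCF4 fluorescence was read after 2 h; EC50 and efficacy from Hill fits.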

A short description of assay [12]: qHTS assay for small molecule antagonists of peroxisome proliferator-activated receptor delta signaling (AID 588535).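 Also: cells co-treated with a PPAR-delta agonist as stimulator during compound exposure.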 As to conditions: HEK293T PPARd-UAS-bla, beta-lactamase FRET ratio, 18 h; 460 nm channel. The procedure, abridged:
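HEK293T PPAR-delta-UAS-bla cells, 4000/well, 2% charcoal/dextran FBS; 5 h 37 C; cpd titration; 18 h 37 C; CCF4 2 h RT; FI 460/530 nm; Hill fit → IC50, efficacy.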

The target of assay [13] is Vitamin D3 receptor (Homo sapiens) (UniProt P11473). The assay is described as follows: qHTS assay for small molecule antagonists of vitamin D receptor signaling (AID 588541).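 Also: receptor activated by calcitriol during compound treatment; series mostly up to about 77 µM; % is scaled to controls: 0 for no effect and ±100 for the full control effect.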 In outline: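 Antagonist-mode beta-lactamase reporter assay: HEK293T VDR-UAS-bla cells were exposed to titrated compound alongside 1-alpha,25-dihydroxyvitamin D3 at 3 nM final for 16 h. Values were normalized to the 50 nM agonist control and DMSO basal, with IC50 and efficacy from Hill equation fits.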

Assay [14] shares this target. The assay is described as follows: qHTS assay for small molecule agonists of vitamin D receptor signaling (AID 588543).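 Also: 0% = DMSO basal and 100% = reference agonist control.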 In outline: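 β-lactamase reporter, VDR-UAS-bla HEK293T, agonist mode. Cells plated 5 h at 37 °C, compound titration 16 h at 37 °C, CCF4 dye 2 h RT, ratio 460/530 nm. Hill fit → EC50, efficacy vs 50 nM 1α,25-(OH)2D3.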
Assay [15] deals with Thyroid hormone receptor beta (Homo sapiens) (UniProt P10828). The assay is described as follows: qHTS assay for small molecule antagonists of thyroid hormone receptor beta signaling (AID 588547; active = well fitted inhibition curve with a large enough effect in the signal ratio, with a control signal flat, not every such curve was filed as active; the % refers to the signal ratio;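 also: cells stimulated with 0.4 nM T3 agonist during compound exposure; series mostly up to about 77 µM; % is scaled to controls: 0 for no effect and ±100 for the full control effect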). As to conditions: TR-UAS-bla HEK293, beta-lactamase ratio, antagonist mode, 18 h. The procedure, abridged: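 Inhibition of T3-driven (0.4nM final) beta-lactamase reporter activity was measured over 0.59 nM to 92 uM compound after 18 h at 37 C. The cells were GripTite HEK293 TR-UAS-bla in charcoal/dextran-stripped serum, with CCF4 ratio read-out and IC50 from Hill fits.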

The nature of assay [16]: qHTS assay for small molecule activators of the p53 signaling pathway (AID 651743; active = well fitted activation curve with a large enough effect in the signal ratio, not every such curve was filed as active; the % refers to the signal ratio; also: series mostly up to about 92 µM; % of control where 0% means no effect). As to conditions: HCT-116 p53RE-bla, beta-lactamase FRET ratio, 16 h; activation: stronger effect = higher value. In outline: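 Read-out is fluorescence intensity from the LiveBLAzer B/G FRET substrate, added for 2 hours at room temperature after HCT-116 p53RE-bla cells had been incubated with compounds for 16 hours at 37 C.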

Assay [17] is described as follows: qHTS assay for small molecule activators of the nuclear factor-kappa B (NF-kB) signaling pathway (AID 651749; active = well fitted activation curve with a large enough effect in the signal ratio; the % refers to the signal ratio; also: series mostly up to about 77 µM; % of control where 0% means no effect). As to conditions: NF-kB-bla ME-180 cells, beta-lactamase FRET ratio, 16 h; activation: stronger effect = higher value. In outline:
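Readout: beta-lactamase reporter driven by an NF-kB response element, detected fluorescently as loss of FRET. Cells were the ME-180 line, treated 16 hr at 37C with pin-transferred compound.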

A short description of assay [18]: qHTS assay for small molecule agonists of the antioxidant response element (ARE) signaling pathway measured by Nrf2-dependant transcriptional activity - cell viability counter screen (AID 720653; active = well fitted curve in the direction sought with a large enough effect in the repeat runs; an effect the other way counts as inactive or inconclusive; also: % is scaled to controls: 0 for no effect and ±100 for the full control effect). The following applies: ARE-bla HepG2 viability, CellTiter-Glo ATP luminescence, 16 h; max response: stronger effect = lower value. The procedure, abridged: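 Cytotoxicity counter screen: intracellular ATP quantified by CellTiter-Glo luminescence in the same ARE-bla HepG2 plates, after 16 h compound exposure and a 2 h beta-lactamase substrate step.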

For assay [19], the target named is Retinoic acid receptor RXR-alpha (Homo sapiens) (UniProt P19793). The assay is described as follows: qHTS assay for small molecule agonists of retinoid X receptor alpha signaling (AID 588544).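 Also: 0% = DMSO basal wells and 100% = reference agonist.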
The target of assay [20] is Thyroid hormone receptor beta (Homo sapiens) (UniProt P10828). The assay is described as follows: qHTS assay for small molecule agonists of thyroid hormone receptor beta signaling (AID 588545).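 Also: 0% = DMSO only and 100% = 10 nM T3.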 The procedure, abridged:
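Beta-lactamase reporter activity under TR response element control is measured in HEK 293 cells after 18 hrs compound exposure. Signal is ratiometric CCF4 fluorescence, 460/530 nm.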

Results filed as inconclusive are left out. Active and inactive are the calls of the source. Unless noted, calls follow the shape of the full dose curve.

Chain of Glucocorticoid receptor (Homo sapiens) (P04150 whole entry, looked up): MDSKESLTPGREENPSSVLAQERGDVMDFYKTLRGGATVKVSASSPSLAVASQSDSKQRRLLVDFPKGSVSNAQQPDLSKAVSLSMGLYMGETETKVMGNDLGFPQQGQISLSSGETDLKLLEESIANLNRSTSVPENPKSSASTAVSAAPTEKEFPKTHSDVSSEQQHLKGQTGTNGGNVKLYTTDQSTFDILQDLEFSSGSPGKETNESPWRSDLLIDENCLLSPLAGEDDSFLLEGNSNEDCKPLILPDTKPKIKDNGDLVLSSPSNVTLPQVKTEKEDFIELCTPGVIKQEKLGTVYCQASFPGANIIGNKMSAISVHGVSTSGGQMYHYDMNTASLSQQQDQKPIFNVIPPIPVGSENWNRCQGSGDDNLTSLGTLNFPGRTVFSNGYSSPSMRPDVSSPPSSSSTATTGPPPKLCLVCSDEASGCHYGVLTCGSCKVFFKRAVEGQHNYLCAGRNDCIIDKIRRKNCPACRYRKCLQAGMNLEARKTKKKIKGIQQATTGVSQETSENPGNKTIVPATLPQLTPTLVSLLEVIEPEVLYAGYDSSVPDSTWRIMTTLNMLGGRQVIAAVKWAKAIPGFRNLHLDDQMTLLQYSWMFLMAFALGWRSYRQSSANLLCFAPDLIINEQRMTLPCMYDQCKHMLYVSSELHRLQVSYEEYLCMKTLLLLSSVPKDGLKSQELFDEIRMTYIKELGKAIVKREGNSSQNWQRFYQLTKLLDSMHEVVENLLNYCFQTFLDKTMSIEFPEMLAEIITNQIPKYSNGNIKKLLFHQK
Chain of Thyroid hormone receptor beta (Homo sapiens) (P10828 whole entry, looked up): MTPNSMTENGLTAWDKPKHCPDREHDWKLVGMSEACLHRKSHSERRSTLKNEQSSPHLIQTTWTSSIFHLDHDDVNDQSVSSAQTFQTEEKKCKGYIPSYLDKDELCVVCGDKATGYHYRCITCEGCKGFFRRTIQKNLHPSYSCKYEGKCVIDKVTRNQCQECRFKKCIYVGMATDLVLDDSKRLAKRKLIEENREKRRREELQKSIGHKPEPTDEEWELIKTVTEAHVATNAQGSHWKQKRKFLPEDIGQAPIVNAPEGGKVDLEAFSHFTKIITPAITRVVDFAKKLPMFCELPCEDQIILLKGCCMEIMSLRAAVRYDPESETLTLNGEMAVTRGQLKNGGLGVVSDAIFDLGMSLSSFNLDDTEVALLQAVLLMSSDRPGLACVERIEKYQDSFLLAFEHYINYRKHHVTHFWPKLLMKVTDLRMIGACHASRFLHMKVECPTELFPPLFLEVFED
Chain of Bile acid receptor (Homo sapiens) (Q96RI1 whole entry, looked up): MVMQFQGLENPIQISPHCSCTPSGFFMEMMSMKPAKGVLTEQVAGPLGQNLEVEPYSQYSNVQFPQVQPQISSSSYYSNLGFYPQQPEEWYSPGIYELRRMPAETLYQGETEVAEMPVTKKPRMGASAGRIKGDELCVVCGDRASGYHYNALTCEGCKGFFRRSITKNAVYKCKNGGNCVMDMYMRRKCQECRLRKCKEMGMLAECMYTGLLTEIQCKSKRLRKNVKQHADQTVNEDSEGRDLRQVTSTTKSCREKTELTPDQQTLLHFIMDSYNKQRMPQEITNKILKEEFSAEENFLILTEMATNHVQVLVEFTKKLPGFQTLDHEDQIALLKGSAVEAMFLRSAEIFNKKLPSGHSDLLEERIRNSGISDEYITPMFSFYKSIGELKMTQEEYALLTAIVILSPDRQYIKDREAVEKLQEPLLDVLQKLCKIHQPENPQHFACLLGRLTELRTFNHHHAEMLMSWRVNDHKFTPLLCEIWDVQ
Chain of Vitamin D3 receptor (Homo sapiens) (P11473 whole entry, looked up): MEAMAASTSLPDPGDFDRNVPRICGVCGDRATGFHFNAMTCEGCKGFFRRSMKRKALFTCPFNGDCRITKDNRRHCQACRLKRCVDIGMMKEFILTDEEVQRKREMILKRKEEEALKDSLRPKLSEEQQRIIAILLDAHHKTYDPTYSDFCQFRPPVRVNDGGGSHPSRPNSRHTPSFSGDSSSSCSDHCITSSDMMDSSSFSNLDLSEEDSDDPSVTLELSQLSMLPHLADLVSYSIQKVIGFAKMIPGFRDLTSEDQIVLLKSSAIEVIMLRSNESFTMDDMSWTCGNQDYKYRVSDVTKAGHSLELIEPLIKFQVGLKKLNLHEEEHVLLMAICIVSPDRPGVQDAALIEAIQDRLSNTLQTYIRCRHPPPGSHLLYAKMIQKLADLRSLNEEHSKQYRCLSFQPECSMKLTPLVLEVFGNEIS
Chain of Retinoic acid receptor RXR-alpha (Homo sapiens) (P19793 whole entry, looked up): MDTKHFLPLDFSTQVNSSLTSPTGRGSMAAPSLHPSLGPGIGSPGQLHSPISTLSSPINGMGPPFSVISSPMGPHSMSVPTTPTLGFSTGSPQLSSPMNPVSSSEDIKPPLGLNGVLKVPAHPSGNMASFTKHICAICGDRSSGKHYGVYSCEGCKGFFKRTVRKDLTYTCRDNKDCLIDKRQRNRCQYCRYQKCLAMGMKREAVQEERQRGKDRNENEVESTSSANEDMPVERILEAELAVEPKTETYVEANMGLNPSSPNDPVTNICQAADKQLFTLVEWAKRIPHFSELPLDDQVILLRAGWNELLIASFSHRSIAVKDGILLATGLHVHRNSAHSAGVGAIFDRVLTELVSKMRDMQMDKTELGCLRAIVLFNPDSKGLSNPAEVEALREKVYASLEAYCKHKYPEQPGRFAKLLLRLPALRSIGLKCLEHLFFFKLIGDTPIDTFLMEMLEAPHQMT
Chain of Peroxisome proliferator-activated receptor delta (Homo sapiens) (Q03181 whole entry, looked up): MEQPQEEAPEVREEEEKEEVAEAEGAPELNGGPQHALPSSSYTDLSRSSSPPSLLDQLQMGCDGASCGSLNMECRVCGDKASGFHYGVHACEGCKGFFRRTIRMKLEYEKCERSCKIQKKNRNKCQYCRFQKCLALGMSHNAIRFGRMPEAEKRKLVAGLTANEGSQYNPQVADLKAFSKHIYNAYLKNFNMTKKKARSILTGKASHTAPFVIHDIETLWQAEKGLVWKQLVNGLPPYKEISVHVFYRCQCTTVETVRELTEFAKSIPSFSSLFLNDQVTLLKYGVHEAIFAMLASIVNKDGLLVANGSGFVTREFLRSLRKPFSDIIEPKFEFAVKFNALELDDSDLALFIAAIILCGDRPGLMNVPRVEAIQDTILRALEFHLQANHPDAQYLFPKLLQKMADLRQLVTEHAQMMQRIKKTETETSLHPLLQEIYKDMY
Chain of Peroxisome proliferator-activated receptor alpha (Homo sapiens) (Q07869 whole entry, looked up): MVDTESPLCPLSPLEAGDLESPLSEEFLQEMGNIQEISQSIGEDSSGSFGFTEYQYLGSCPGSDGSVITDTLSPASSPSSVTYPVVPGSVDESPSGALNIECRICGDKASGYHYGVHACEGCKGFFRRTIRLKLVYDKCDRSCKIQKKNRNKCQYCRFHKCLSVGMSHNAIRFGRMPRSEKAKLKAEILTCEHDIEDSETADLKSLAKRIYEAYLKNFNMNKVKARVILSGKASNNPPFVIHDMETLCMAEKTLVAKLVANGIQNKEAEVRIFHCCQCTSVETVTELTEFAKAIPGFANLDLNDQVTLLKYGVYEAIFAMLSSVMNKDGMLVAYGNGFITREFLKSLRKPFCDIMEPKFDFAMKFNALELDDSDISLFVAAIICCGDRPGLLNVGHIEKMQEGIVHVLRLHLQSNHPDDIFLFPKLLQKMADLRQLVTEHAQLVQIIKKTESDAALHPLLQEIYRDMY

On to `CC1COC(Cn2cncn2)(c2ccc(Oc3ccc(Cl)cc3)cc2Cl)O1` (centres undefined), for which the Potency in [1] is 44.7 µM (active); in assay [5], 39.8 µM (active). The activation in assay [2] was 3.21% (inactive); in assay [3], -11.8% (inactive); in assay [6], 14.3% (inactive). Besides, the figures for the max response in assay [4], in assay [7] and in [9] were 9.03%, 6.01% (inactive) and -29.8% (inactive), respectively. The Potency entry in assay [8] and in [10] was “inactive” throughout.
In the case of `COC[C@H](C)N(C(=O)CCl)c1c(C)csc1C`, the Potency entry in assay [1], in [13] and in [10] was “inactive” each time. In addition, the activation in assay [2] is -0.72% (inactive); in assay [3] it was -4.92% (inactive); in [16], -5.41% (inactive); in assay [17] it was -0.69% (inactive); in assay [6], -2.7% (inactive). Besides, the compound was classed as inactive in assay [11] and in assay [14]. Besides, the max response in [12] is -36.8%; in assay [4], -0.446%; in assay [5], -19.4% (inactive); in assay [7] it was -0.842% (inactive); in [18], 0.25% (inactive); in assay [9] it was -14.5% (inactive). Besides, the activity change % (negative = inhibition) in [15] is -22.8% (inactive).
Turning to `CNc1cnn(-c2cccc(C(F)(F)F)c2)c(=O)c1Cl`, the Potency entry in assay [1], in [13] and in assay [10] was “inactive” each time. Moreover, the results for the activation in assay [2], in assay [3] and in assay [16] were -1.1% (inactive), -4.87% (inactive) and 1.24% (inactive), respectively. In addition, the call in assay [11] and in [14] was inactive. Besides, the max response in [12] is 18.9%; in [4], -2.6%; in [5], 8.14% (inactive); in assay [7] it was -1.19% (inactive); in [18], 3.99% (inactive); in assay [9] it was -7.33% (inactive). Moreover, the activity change % (negative = inhibition) in [15] is 8.76% (inactive).
Turning to `CCCSP(=O)(OCC)Oc1ccc(Br)cc1Cl` (centres undefined), the Potency entry in assay [1], in assay [13], in assay [19], in assay [20], in assay [8] and in assay [10] was “inactive” throughout. Moreover, the activation was 3.54% (inactive) in [2], 3.94% (inactive) in [16], 0.74% (inactive) in [17] and 3.36% (inactive) in [6]. Also, the compound was called inactive in assay [11] and in assay [14]. The max response in assay [12] was 5.89%; in assay [7] it was -0.001% (inactive); in [18], -7.9% (inactive); in [9], -22.2% (inactive). The activity change % (negative = inhibition) in assay [15] was 3.3% (inactive).
Turning to `CC(C)(C)OC=O`, the activation in [2] was -2.91% (inactive).
Regarding `O=C/C(Cl)=C(/Cl)C(=O)O`, the Potency in assay [1] was 44.7 µM (active). The activation in assay [3] is -13.8% (inactive); in assay [17], 1.31% (inactive); in assay [6], 5.71% (inactive). In addition, the outcome in assay [14] was inactive. The Potency result in [20] and in [10] was “inactive” in each case. The max response is -1.15% (inactive) in [7] and -4.23% (inactive) in assay [18].
